Outcome and activity change, negative = inhibition data for 40 compounds are collected here from PubChem BioAssay (NCATS).

Molecules are shown by their SMILES. Unmarked numbers belong to inactive results. The source made the active and inactive calls. Calls follow the shape of the dose curve; as a rule, active = well fitted inhibition curve with a large enough effect; inconclusive = small, poorly fitted or top-dose-only effect; inactive = no such curve, though single readings can be large or run the other way.

The nature of this assay: qHTS assay for measurement of the activity of small molecule inhibitors on Zika virus induced Caspase-3 activity in human astrocytoma cells (AID 1224859). To be noted: SNB-19 ZIKV-induced caspase-3/7, luminescence, 6 h; series mostly up to 45.7 µM. From the text: National Center for Advancing Translational Sciences [NCATS]
Johns Hopkins University School of Medicine
Increase in the Caspase-3 activity indicates an activation of apoptosis cell death pathway caused by Zika virus infection in certain types of neuronal cells including human neural progenitor cells (hNPCs), astrocytes, and astrocytoma cell line (SNB-19). This cell-based caspase-3 activity assay measures the increased caspase-3 activity in the astrocytoma cell line (SNB-19) after a 6-hour Zika virus infection with a luminescence readout. A decrease in the luminescence signal in this assay by small molecule treatment indicates an inhibitory effect of that small molecule on the Zika virus induced caspase-3 activity that may correlate with its effect on reduction of Zika virus caused cell death.
The medium for SNB-19 cells is composed of RPMI 1640 (ATCC, Cat.# 30-2001), 10% fetal bovine serum (FBS) (GE healthcare Life Sciences, Cat.# SH30071.03), and 1% Pen/Strep (Gibco, Cat.# 15140-122). A Caspase-Glo 3/7 assay kit (catalog number G8092; Promega, Madison, WI) was used to detect caspase-3 activity induced by Zika virus infection in human cells. The reagent mixture was reconstituted as described in the protocol from the manufacturer. Polystyrene tissue culture treated and PDL coated white plates were obtained from Greiner Bio-One (Monroe, NC). Cells were seeded in 384- or 1536-well assay plates and cultured at 37 C with 5% CO2 for 16 to 20 hours. The typical cell seeding density in the 1536-well plate assay is 250 cells/well in 3ul medium for SNB-19 cells in tissue culture treated plates. Compounds were added to cells and incubated for one hour before addition of ZIKV solution to cells (2 FFU/cell). After incubation at 37 C with 5% CO2 for 6 hours, the reagent mixture of Caspase-Glo 3/7 assay kit was added to each well, followed by incubation at room temperature for 30 minutes. The luminescence intensity of the assay plates was measured using a ViewLux plate reader (PerkinElmer). Data were normalized by using the cell-containing wells without ZIKV as a negative control (0% induction of caspase 3/7 activity) and wells containing ZIKV infected cells (Caspase-3 activity induced) as a positive control (100% induction of caspase 3 activity). The percentage inhibitions of the increased Caspase-3 activity by small molecule inhibitors were then calculated.
In the case of `CCCCN1CCCC1C(=O)Nc1c(C)cc(C)cc1C` (stereo not given), the outcome was inactive.

As to `COC(=O)[C@@H]1CC2=CC(=O)CC[C@]2(C)[C@@]23O[C@@H]2C[C@@]2(C)[C@@H](CC[C@@]24CCC(=O)O4)[C@H]13`, the result was inactive.

As to `Oc1c(Cl)cc(Cl)cc1Sc1cc(Cl)cc(Cl)c1O`, the call was inactive.

Take `CCCCCC=CCC=CCCCCCCCC(=O)OCC`: the compound was called inactive.

Turning to `CCCCCCCCCCCCCCNCCO`, the call was inactive.

With `Cc1cccn2c(=O)c(-c3nnn[nH]3)cnc12`, the result was inactive.

Turning to `CN(C)CC/C=C1/c2ccccc2COc2ccc(CC(=O)O)cc21`, the outcome was inactive.

Consider `COc1cc(-c2ccc(=O)[nH]n2)ccc1OC(F)F`, for which the result was inactive.

As for `NC(=NCCCCCCN=C(N)/N=C(\N)Nc1ccc(Cl)cc1)/N=C(\N)Nc1ccc(Cl)cc1`, the compound was classed as inactive.

For `CC/C(=C(/CC)c1ccc(O)cc1)c1ccc(O)cc1`, the compound was called inactive.

Take `CC(=O)Oc1ccc2c(c1)CC[C@@H]1[C@@H]2CC[C@]2(C)[C@@H](O)CC[C@@H]12`: the call was inactive.

With `CC1(C)CCC(NC(=O)[C@@H](N)CCC(=O)O)CC1`, the compound was classed as inactive.

For `CCCCCCCCCCCCCCCC[N+](C)(C)CCN(Cc1ccc(OC)cc1)c1ncccn1`, the result was inactive.

On to `CCN1CCCC1=O`, for which the compound was classed as inactive.

For the compound `C[C@@H]1C(=O)NC2=Nc3cccc(Cl)c3CN21`, the call was inactive.

In the case of `NCCC(O)(P(=O)(O)O)P(=O)(O)O`, the call was inactive.

For `O=C(OCC(O)CO)c1ccccc1Nc1ccnc2cc(Cl)ccc12` (stereo not given), the call was inactive.

As for `C#C[C@]1(OC(C)=O)CC[C@H]2[C@@H]3CCC4=C[C@@H](OC(C)=O)CC[C@@H]4[C@H]3CC[C@@]21C`, the outcome was inactive.

On to `COc1cccc2c1C(=O)c1c(O)c3c(c(O)c1C2=O)C[C@@](O)(C(C)=O)C[C@@H]3O[C@H]1C[C@H](N)[C@H](O)[C@H](C)O1`, for which the call was inactive.

As to `Clc1ccc2c(c1)CCc1cccnc1C2=C1CCNCC1`, the outcome was inactive.

As for `CC(=O)Oc1ccc(C(=C2CCCCC2)c2ccc(OC(C)=O)cc2)cc1`, the compound was classed as inactive.

For the compound `Cc1ccc(O)c2ncccc12`, the compound was called inactive.

In the case of `C#C[C@]1(O)CC[C@H]2[C@@H]3CCC4=CC(=O)CC[C@@H]4[C@H]3CC[C@@]21C`, the result was inactive.

Consider `NC(CO)(CO)CO`, for which the compound was called inactive.

On to `O=C(CCN1CCC(c2ccccc2)C1)c1ccc2c(c1)OCCO2` (stereo not given), for which the outcome was inactive.

As for `Cc1onc(-c2c(Cl)cccc2Cl)c1C(=O)N[C@@H]1C(=O)N2[C@@H]1SC(C)(C)[C@@H]2C(=O)O`, the call was inactive.

Turning to `COc1cc2c(cc1OC)C(C(C(=O)N(CCc1ccc(OC)c(OC)c1OC)CCc1ccc(OC)c(OC)c1OC)c1ccccc1)=NCC2` (stereo not given), the compound was classed as inactive.

For the compound `CC(CCc1ccccc1)NCC(O)c1ccc(O)c(C(N)=O)c1` (stereo not given), the call was inactive.

As to `C=CCc1ccc(O)c(OC)c1`, the call was inactive.

As to `Cc1c(F)c(N2CCNC(C)C2)cc2c1c(=O)c(C(=O)O)cn2C1CC1` (stereo not given), the call was inactive.

On to `CCCCCCc1ccc(O)cc1O`, for which the compound was classed as inactive.

Turning to `NCCCC[C@H](N[C@@H](CCc1ccccc1)C(=O)O)C(=O)N1CCC[C@H]1C(=O)O`, the compound was called inactive.

As for `CCCCS(=O)(=O)N[C@@H](Cc1ccc(OCCCCC2CCNCC2)cc1)C(=O)O`, the compound was classed as inactive.

As to `Oc1ccc(Cl)cc1Sc1cc(Cl)ccc1O`, the compound was classed as inactive.

In the case of `NC[C@H]1O[C@H](O[C@H]2[C@H](O[C@@H]3O[C@H](CO)[C@@H](O)[C@H]3O)C(O)[C@H](N)C[C@@H]2N)[C@H](N)[C@@H](O)[C@@H]1O` (stereo not given in full), the activity change, negative = inhibition is 3.88% [at 9.06 µM].

For the compound `O=c1c(-c2ccccc2)c1-c1ccccc1`, the result was inactive.

Turning to `CC(=O)OCC(=O)NCCCOc1cccc(CN2CCCCC2)c1`, the result was inactive.

Consider `Cc1c(C(N)=O)cc([N+](=O)[O-])cc1[N+](=O)[O-]`, for which the call was inactive.

`CCCC1O[C@@H]2C[C@H]3[C@@H]4CCC5=CC(=O)C=C[C@]5(C)[C@H]4[C@@H](O)C[C@]3(C)[C@]2(C(=O)CO)O1` (stereo not given in full): the result was inactive.

Consider `CC(=O)N/N=C/c1ccc([N+](=O)[O-])o1`, for which the outcome was inactive.
